Among the data in PubChem BioAssay (Tox21) are Potency values, retold here.

Assay [1] in a line: Nuclear factor erythroid 2-related factor 2/antioxidant responsive element (Nrf2/ARE) small molecule agonists: qHTS cell viability counter screen in human keratinocytes (AID 1919968; active = well fitted curve in the direction sought with a large enough effect in the repeat runs; an effect the other way counts as inactive or inconclusive; also: nearly all actives have a fitted effect of over 55% in size; also: potency is read from the fitted curve at half-maximal effect). Put shortly:
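CellTiter-Fluor fluorescence, read 1 h after reagent, gave viability in the same wells as the ARE-luciferase assay. KeratinoSens cells (1,500/well) had 23 h compound exposure at 37 C/5% CO2 following 5 h plating.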
In general terms: qHTS replaces the single test concentration by a dilution series.

Assay [2] in a line: Nuclear factor erythroid 2-related factor 2/antioxidant responsive element (Nrf2/ARE) small molecule agonists: luciferase reporter gene qHTS assay in human keratinocytes (AID 1919969). Also: nearly all actives have a fitted effect of over 35% in size. Also: potency is read from the fitted curve at half-maximal effect. A general note: In a reporter assay the amount or activity of a reporter protein is the signal.
In assay [3] the target is Gonadotropin-releasing hormone receptor (Homo sapiens) (UniProt P30968). As to the kind of experiment: Human gonadotropin-releasing hormone receptor (GnRHR) small molecule agonists, calcium flux assay in GnRHR-HEK293 cells (AID 1920063). Also: nearly all actives have a fitted effect of over 35% in size. Put shortly: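 Agonist mode: compounds at 15 concentrations, in triplicate, went onto calcium dye-loaded GnRHR-HEK293 cells. Intracellular calcium was then followed as 480/540 nm fluorescence at 1 s intervals over 3 min.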
(In general: Calcium assays in cells follow changes in intracellular calcium, usually with a dye or a luminescent sensor.)

Assay [4] has as its target KiSS-1 receptor (Homo sapiens) (UniProt Q969F8). Put plainly: Human kisspeptin (KISS1R) small molecule agonists, calcium flux assay in KISS1R-HEK293 cells (AID 1920064; active = well fitted curve in the direction sought with a large enough effect in the repeat runs; an effect the other way counts as inactive or inconclusive). Put shortly:
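Agonist mode: intracellular calcium rise tracked at 1 s intervals over 3 min (480/540 nm) immediately after compound addition to dye-loaded KISS1R-HEK293 stable cells. Each compound tested at 15 concentrations in triplicate.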

Assay [5] can be described thus: G protein-coupled receptor (GPCR) small molecule agonists, calcium flux assay: HEK293 wild type cell line counter screen (AID 1920065). A digest of the protocol: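 Calcium flux counter screen: compound added in agonist mode at 15 concentrations in triplicate to dye-loaded parental HEK293 cells. Fluorescence (480/540) read kinetically for 3 min; ATP served as positive control.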

Assay [6] is described as follows: p53 small molecule agonists, cell-based qHTS assay with rat liver microsomes: qHTS cell viability counter screen (AID 1963580). Also: nearly all actives have a fitted effect of over 45% in size. A digest of the protocol:
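Cytotoxicity counter screen: intracellular ATP measured by CellTiter-Glo luminescence in the same wells as the beta-lactamase reporter read, on HCT-116 p53RE-bla cells exposed 16 h at 37 C to compounds with rat liver microsomes and NADPH, each 0.5 mg/mL final.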

Assay [7] in a line: p53 small molecule agonists, cell-based qHTS assay: qHTS cell viability counter screen (AID 1963581). Also: nearly all actives have a fitted effect of over 45% in size. A digest of the protocol: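 Counter screen read by CellTiter-Glo luminescence (ATP content, 30 min at room temperature), run in the same wells as the beta-lactamase reporter read. HCT-116 p53RE-bla cells saw compounds for 16 h at 37 C.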
Assay [8] deals with 5-hydroxytryptamine receptor 2A (Homo sapiens) (UniProt P28223). As to the kind of experiment: 5-hydroxytryptamine receptor 2A (HTR2A) small molecule antagonists, cell-based qHTS assay (AID 1963586). Also: nearly all actives have a fitted effect of over 45% in size. A digest of the protocol:
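CHO cells stably expressing human HTR2A were plated for 18 h at 37 C, then loaded with calcium dye for 1 h. Compounds were preincubated 5 min at room temperature before DOI (4 nM solution) was added. Kinetic fluorescence was read for 3 min.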

Assay [9] addresses Muscarinic acetylcholine receptor M1 (Homo sapiens) (UniProt P11229). Put plainly: Cholinergic receptor muscarinic 1 (CHRM1) small molecule antagonists, cell-based qHTS assay (AID 1963588). Also: nearly all actives have a fitted effect of over 40% in size. Also: potency is read from the fitted curve at half-maximal effect. A digest of the protocol: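 Compounds were tested at 15 concentrations in three independent runs. Dye-loaded CHRM1-CHO cells were exposed 5 min at room temperature before stimulation by acetylcholine added at 50nM. Intracellular calcium was read kinetically on FDSS for 3 min.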

The target is the same in assay [10]. Put plainly: Cholinergic receptor muscarinic 1 (CHRM1) small molecule agonists, cell-based qHTS assay (AID 1963589). Also: nearly all actives have a fitted effect of over 35% in size. Put shortly:
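Agonist-mode calcium-flux screen: compounds at 15 concentrations, three independent runs, were pin-transferred onto dye-loaded human CHRM1-CHO cells. Fluorescence was then recorded kinetically every second over minutes.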

Assay [11] is described as follows: cAMP Responsive Elements (CRE) small molecule agonists, cell-based qHTS assay (AID 1963590). A digest of the protocol:
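Agonist mode: compound added to CRE-bla HEK 293T cells (2,000/well, 18 h after plating) for 3 h at 37 C/5% CO2. Reporter activity detected via FRET beta-lactamase substrate, 2 h room-temperature loading.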

Assay [12] deals with Beta-2 adrenergic receptor (Homo sapiens) (UniProt P07550). Put plainly: Adrenergic beta2 receptor (ADRB2) small molecule antagonists, cell-based qHTS assay (AID 1963592). Also: series mostly up to about 92 µM; nearly all actives have a fitted effect of over 50% in size. Put shortly: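 Assay format: CHO-ADRB2 cells, 18-20hr seeding at 37C/5% CO2, then compound plus 1nM isoproterenol agonist mix for 0.5hr RT. Homogeneous time-resolved fluorescence cAMP detection after 1hr, expressed as 665/615 nm ratio.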

The target is the same in assay [13]. As to the kind of experiment: Adrenergic beta2 receptor (ADRB2) small molecule agonists, cell-based qHTS assay (AID 1963593).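 Also: CHO cells stably overexpressing human ADRB2.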 Put shortly:
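CHO cells stably over-expressing ADRB2 were plated overnight at 37C, then dosed with compounds plus a stimulation mix containing 100uM IBMX and 25uM Ro-20-1724 for 0.5hr at room temperature. cAMP was measured by HTRF competition, 1hr.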

In assay [14] the target is D(2) dopamine receptor (Homo sapiens) (UniProt P14416). As to the kind of experiment: Dopamine D2 receptor (DRD2) small molecule agonists, cell-based qHTS assay (AID 1963594). Also: nearly all actives have a fitted effect of over 35% in size. A digest of the protocol: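 HEK293 cells stably expressing human DRD2, pre-treated with PDE inhibitor Ro20-1724 (0.1 mM final) and compound 10 min at room temperature, then stimulated with NKH477 (200nM […]) for 30 min. cAMP read by HTRF (665/620 nm).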

Assay [15] shares this target. Put plainly: Dopamine D2 receptor (DRD2) small molecule antagonists, cell-based qHTS assay (AID 1963595; active = well fitted inhibition curve with a large enough effect in the signal ratio in the repeat runs, with a control signal flat; the % refers to the signal ratio). Put shortly: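 Readout: HTRF cAMP, cAMP-d2 competing with cellular cAMP for anti-cAMP cryptate, read after 1 h. Cells: DRD2-HEK293. Conditions: 0.1 mM Ro20-1724, 12 nM quinpirole, 200 nM NKH477, 30 min RT.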
Assay [16] can be described thus: p53 small molecule agonists, cell-based qHTS assay with human liver microsomes: qHTS cell viability counter screen (AID 1963579). Also: nearly all actives have a fitted effect of over 45% in size. Put shortly:
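HLM-supplemented (0.5 mg/mL final) and NADPH-supplemented (0.5 mg/mL final) p53RE-bla cultures, 4,000 cells per well, were dosed with compounds in DMSO for 16 h at 37 C; luminescent ATP detection (CellTiter-Glo, 30 min, room temperature) quantified surviving cells.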

Assay [17] can be described thus: cAMP Responsive Elements (CRE) small molecule antagonists, cell-based qHTS assay (AID 1963591; active = well fitted inhibition curve with a large enough effect in the signal ratio in the repeat runs, not every such curve was filed as active; the % refers to the signal ratio). A digest of the protocol: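 Antagonist mode: compounds are added alongside the adenylyl cyclase activator NKH477 (0.25 uM final) to CRE-bla HEK293T cells for 3 h. LiveBLAzer FRET substrate, 2 h at room temperature, reports bla expression.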
The nature of assay [18]: p53 small molecule agonists, cell-based qHTS assay (AID 1963582; active = well fitted activation curve with a large enough effect in the signal ratio in the repeat runs, not every such curve was filed as active; the % refers to the signal ratio). Put shortly: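 Read-out is beta-lactamase FRET fluorescence after 2 h at room temperature with LiveBLAzer B/G substrate. p53 response element-bla cells were treated 16 h at 37 C with compounds in DMSO, added 5 h after seeding.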
The target in assay [19] is 5-hydroxytryptamine receptor 2A (Homo sapiens) (UniProt P28223). Put plainly: 5-hydroxytryptamine receptor 2A (HTR2A) small molecule agonists, cell-based qHTS assay (AID 1963587). Also: nearly all actives have a fitted effect of over 30% in size. Put shortly: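 CHO cells stably expressing human HTR2A, plated 18 h, loaded with calcium dye 1 h at 37 C. Agonist mode: compounds added and intracellular calcium fluorescence recorded kinetically for 2 min at 1 sec intervals.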

The nature of assay [20]: p53 small molecule agonists, cell-based qHTS assay with human liver microsomes (AID 1963577).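 Also: p53 response element beta-lactamase reporter cells with liver microsomes plus NADPH.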 A digest of the protocol: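 Reporter activation was measured by LiveBLAzer fluorescence intensity in p53RE-bla cells, which had been exposed to compounds for 16 h at 37 C alongside 0.5 mg/mL human liver microsomes and 0.5 mg/mL NADPH (final concentrations).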

“And” between values parts separate entries of the source, which are not always exact repeats. Identical values can stand only once. Records with an inconclusive call do not appear. Where a structure was tested more than once in an assay, its records may differ in their call. The source made the active and inactive calls. Unless noted, calls follow the shape of the full dose curve.

Chain of KiSS-1 receptor (Homo sapiens) (Q969F8 whole entry, looked up): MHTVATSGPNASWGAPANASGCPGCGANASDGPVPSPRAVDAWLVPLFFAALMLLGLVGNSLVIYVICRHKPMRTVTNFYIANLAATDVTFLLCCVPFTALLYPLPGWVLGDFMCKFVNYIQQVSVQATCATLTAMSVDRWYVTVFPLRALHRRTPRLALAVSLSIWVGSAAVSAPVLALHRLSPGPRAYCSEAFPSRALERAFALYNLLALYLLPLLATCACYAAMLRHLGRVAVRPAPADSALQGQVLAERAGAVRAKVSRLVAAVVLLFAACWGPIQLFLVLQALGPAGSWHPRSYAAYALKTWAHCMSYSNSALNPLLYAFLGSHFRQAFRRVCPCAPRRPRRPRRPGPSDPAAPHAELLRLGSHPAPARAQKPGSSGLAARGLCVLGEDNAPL
Chain of Gonadotropin-releasing hormone receptor (Homo sapiens) (P30968 whole entry, looked up): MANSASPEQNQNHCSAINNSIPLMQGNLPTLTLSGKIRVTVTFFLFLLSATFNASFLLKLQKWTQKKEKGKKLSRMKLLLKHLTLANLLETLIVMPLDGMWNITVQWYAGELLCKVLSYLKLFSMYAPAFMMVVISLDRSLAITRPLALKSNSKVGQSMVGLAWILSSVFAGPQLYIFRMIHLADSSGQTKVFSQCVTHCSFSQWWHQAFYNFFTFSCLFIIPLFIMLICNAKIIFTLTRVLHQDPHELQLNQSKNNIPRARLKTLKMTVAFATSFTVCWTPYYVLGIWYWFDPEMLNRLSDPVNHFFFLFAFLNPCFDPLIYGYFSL
Chain of Beta-2 adrenergic receptor (Homo sapiens) (P07550 whole entry, looked up): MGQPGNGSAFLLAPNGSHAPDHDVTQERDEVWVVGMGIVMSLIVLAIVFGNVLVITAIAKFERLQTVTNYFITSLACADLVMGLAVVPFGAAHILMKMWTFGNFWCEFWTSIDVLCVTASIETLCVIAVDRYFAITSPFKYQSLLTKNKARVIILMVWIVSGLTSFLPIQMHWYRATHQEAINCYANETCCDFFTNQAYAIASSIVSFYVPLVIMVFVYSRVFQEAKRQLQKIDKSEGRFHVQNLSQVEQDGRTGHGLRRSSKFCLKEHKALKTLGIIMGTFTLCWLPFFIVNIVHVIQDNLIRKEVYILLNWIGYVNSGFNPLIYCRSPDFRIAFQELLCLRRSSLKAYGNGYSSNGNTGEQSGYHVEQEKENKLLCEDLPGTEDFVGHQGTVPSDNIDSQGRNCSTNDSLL
Chain of D(2) dopamine receptor (Homo sapiens) (P14416 whole entry, looked up): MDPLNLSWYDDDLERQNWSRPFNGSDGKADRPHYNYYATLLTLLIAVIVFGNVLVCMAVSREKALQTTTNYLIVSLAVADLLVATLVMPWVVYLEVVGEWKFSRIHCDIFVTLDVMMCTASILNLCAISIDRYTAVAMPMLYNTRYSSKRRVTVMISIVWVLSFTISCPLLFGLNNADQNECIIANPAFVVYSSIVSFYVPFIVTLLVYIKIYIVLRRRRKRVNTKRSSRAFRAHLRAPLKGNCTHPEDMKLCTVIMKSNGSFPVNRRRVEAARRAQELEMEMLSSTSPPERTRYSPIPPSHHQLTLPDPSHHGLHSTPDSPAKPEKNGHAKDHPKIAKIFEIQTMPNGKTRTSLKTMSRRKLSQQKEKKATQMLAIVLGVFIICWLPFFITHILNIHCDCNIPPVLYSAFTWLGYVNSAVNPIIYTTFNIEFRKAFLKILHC
Chain of Muscarinic acetylcholine receptor M1 (Homo sapiens) (P11229 whole entry, looked up): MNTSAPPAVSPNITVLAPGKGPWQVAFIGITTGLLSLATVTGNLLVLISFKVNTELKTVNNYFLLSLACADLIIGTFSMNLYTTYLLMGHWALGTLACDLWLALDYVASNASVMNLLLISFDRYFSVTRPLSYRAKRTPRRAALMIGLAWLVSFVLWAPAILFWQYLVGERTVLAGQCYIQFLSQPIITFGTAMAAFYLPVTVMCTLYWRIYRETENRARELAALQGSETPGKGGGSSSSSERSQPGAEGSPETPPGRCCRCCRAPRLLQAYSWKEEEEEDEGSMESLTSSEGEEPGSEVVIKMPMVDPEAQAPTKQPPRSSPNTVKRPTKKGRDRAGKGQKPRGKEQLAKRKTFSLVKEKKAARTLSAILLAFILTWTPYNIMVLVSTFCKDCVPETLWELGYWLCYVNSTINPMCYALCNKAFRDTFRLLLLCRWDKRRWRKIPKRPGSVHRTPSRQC
Chain of 5-hydroxytryptamine receptor 2A (Homo sapiens) (P28223 whole entry, looked up): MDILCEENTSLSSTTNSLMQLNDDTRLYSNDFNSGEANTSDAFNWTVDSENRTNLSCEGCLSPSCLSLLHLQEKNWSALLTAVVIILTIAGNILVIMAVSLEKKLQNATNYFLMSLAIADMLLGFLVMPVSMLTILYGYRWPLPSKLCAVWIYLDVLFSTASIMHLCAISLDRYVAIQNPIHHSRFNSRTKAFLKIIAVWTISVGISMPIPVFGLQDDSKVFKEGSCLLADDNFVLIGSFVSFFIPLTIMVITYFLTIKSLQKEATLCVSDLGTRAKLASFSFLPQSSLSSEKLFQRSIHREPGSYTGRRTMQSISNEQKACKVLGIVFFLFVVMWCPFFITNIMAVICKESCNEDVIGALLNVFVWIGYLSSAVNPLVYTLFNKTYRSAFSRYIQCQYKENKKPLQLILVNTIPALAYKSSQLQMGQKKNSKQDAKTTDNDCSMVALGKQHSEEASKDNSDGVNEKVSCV

With `C=C[C@H]1CN2CC[C@H]1C[C@@H]2[C@@H](O)c1ccnc2ccc(OC)cc12`, the Potency result in assay [1], in [2], in [3], in assay [4], in assay [5] and in [6] was “inactive” in each case. In addition, the Potency result in assay [7], in [8], in [9], in assay [10], in [11] and in assay [12] was “inactive” throughout. Besides, the Potency entry in assay [13], in assay [14] and in assay [15] was “inactive” throughout.

Consider `COC(=O)Nc1nc2ccc(S(=O)c3ccccc3)cc2[nH]1` (stereo unspecified), for which the Potency entry in assay [1], in assay [3], in assay [4], in [5], in [16] and in assay [6] was “inactive” in each case. Also, the Potency entry in assay [11], in assay [17], in assay [13], in assay [14] and in [15] was “inactive” each time. In addition, in [2], the Potency result was “inactive and 13.3 µM (active)”.

Regarding `O=C(NCC1CCCCN1)c1cc(OCC(F)(F)F)ccc1OCC(F)(F)F` (stereo unspecified), the Potency entry in [1], in [2], in assay [3], in [4], in [5] and in assay [7] was “inactive” throughout. The Potency result in [18], in assay [19], in assay [9], in [11], in [17] and in assay [12] was “inactive” throughout. For the same molecule, the Potency entry in assay [14] and in assay [15] was “inactive” each time.

For the molecule `[Cl][Dy]([Cl])[Cl]`, the Potency result in assay [1], in [2], in assay [3], in assay [4], in assay [20] and in assay [16] was “inactive” in each case. Also, the Potency entry in assay [6], in assay [7], in assay [18], in assay [8], in [19] and in assay [9] was “inactive” in each case. In addition, the Potency entry in assay [10], in assay [11], in assay [17], in assay [12], in assay [13] and in [14] was “inactive” in each case.

Take `CC1(C)O[C@@H]2C[C@H]3[C@@H]4C[C@H](F)C5=CC(=O)C=C[C@]5(C)[C@@]4(F)[C@@H](O)C[C@]3(C)[C@]2(C(=O)CO)O1`: the Potency entry in assay [1], in assay [2], in assay [3], in assay [4], in assay [5] and in assay [6] was “inactive” each time. Further, the Potency result in assay [7], in [12], in assay [13], in assay [14] and in [15] was “inactive” throughout.

In the case of `CS(=O)(=O)c1ccc(Cl)cc1`, the Potency entry in [1], in assay [2], in assay [3], in assay [4], in assay [5] and in assay [16] was “inactive” in each case. In addition, the Potency result in [6], in assay [19], in assay [9], in [10], in [17] and in assay [12] was “inactive” each time. The Potency result in assay [14] and in assay [15] was “inactive” in each case.

As to `COC(=O)C1=C(C)NC(C)=C(C(=O)OCCN(C)Cc2ccccc2)C1c1cccc([N+](=O)[O-])c1` (stereo unspecified), the Potency was 30.5 µM (active) in assay [1]; 1.32 µM (active) and inactive in assay [9]. Besides, the Potency entry in [2], in assay [3], in [4], in assay [5], in assay [7] and in assay [8] was “inactive” throughout. Moreover, the Potency result in [19], in assay [17], in assay [12], in assay [14] and in assay [15] was “inactive” throughout.

Consider `CCCCCCC1(C)CCC(=O)O1` (stereo unspecified), for which the Potency result in assay [1], in [2], in assay [3], in assay [4], in assay [20] and in assay [16] was “inactive” each time. In addition, the Potency result in assay [6], in assay [7], in assay [18], in assay [8], in assay [19] and in assay [9] was “inactive” each time. Also, the Potency entry in assay [10], in assay [11], in [17], in assay [12], in assay [13] and in assay [14] was “inactive” each time. Further, the Potency entry in assay [15] is “inactive”.
